# Screens from PubChem BioAssay.
# D1 PAM – Potentiators of Human D1 Dopamine Receptor: qHTS; potentiation, % at 10 µM; AID 504651, 2011; HEK293 TREx D1 cells, calcium flux, dopamine EC20 potentiation; actives 0.036% (n = 360,000); D(1A) dopamine receptor (Homo sapiens), P21728; in the data active = potentiation above about 30%; also: 0% is about no effect
# Target sequence (P21728 whole entry, looked up): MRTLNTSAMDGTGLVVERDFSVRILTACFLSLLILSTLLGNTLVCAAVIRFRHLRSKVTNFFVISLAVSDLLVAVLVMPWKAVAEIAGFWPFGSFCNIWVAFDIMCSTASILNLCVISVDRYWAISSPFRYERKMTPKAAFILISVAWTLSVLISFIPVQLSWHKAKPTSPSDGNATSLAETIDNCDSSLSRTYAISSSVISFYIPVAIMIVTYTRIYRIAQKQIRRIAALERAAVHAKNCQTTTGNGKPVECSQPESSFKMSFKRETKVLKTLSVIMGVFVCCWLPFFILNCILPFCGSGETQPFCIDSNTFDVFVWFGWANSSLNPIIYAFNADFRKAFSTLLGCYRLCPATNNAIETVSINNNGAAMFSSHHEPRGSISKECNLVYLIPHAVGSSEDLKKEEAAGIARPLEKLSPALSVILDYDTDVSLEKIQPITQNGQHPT
# DRD3 antagonist – qHTS of D3 Dopamine Receptor Antagonist: qHTS. D3R cells, DiscoveRx beta-arrestin luminescence, antagonist mode; stronger effect = lower value. actives 2.5% (n = 360,000). D(3) dopamine receptor (Homo sapiens), P35462. AID 652054, 2013. max response, negative = inhibition, %; in the data active = max response below about -50%; inconclusive = no clear call, values can overlap the other calls; also: % is scaled to controls: 0 for no effect and ±100 for the full control effect
#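 Cells plated overnight at 1500 cells/well, then exposed to library compounds with dopamine controls for 90 minutes at 37 degrees C. DiscoveRx reagent added for 30–60 minutes at room temperature; luminescence read, quantitative HTS format.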
# D1 ag – Allosteric Agonists of the Human D1 Dopamine Receptor: qHTS; D(1A) dopamine receptor (Homo sapiens), P21728; HEK293 T-REx D1 cells, calcium flux, agonist mode; activation, % at 2 µM; actives 1% (n = 360,000); in the data active = activation above about 30%; also: 0% is about no effect
#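 Agonism was scored from calcium flux recorded over 180 s (1 read/s) after pintool compound addition, following a 10-cycle baseline. Cells were inducible force-coupled HEK293 TREx D1, plated overnight at 30 C and loaded with no-wash calcium dye.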
# DRD3 agonist – qHTS of D3 Dopamine Receptor Agonist: qHTS. actives 0.58% (n = 410,000). AID 652048, 2013. max activation, %. D3R DiscoveRx beta-arrestin cells, luminescence, 90 min. D(3) dopamine receptor (Homo sapiens), P35462; in the data active = max activation above about 30%; also: 0% is about no effect
#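 Agonist-mode cell screen: cells plated at 1500/well and incubated overnight at 37 °C, then exposed to library compounds for 90 min at 37 °C. Detection reagent was added for 30–60 min at room temperature, and luminescence was read.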
# D1 antag – Antagonist of Human D 1 Dopamine Receptor: qHTS | D(1A) dopamine receptor (Homo sapiens), P21728 | HEK293 TREx D1 cells, calcium flux, dopamine EC80; stronger effect = lower value | activity change, negative = inhibition, % at 10 µM | actives 3.2% (n = 360,000) | AID 504652, 2011; in the data active = activity change below about -30%; also: % is scaled to controls: 0 for no effect and ±100 for the full control effect
#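 Tetracycline-induced HEK293 T-REx cells with force-coupled D1 receptor were loaded with a no-wash calcium dye. Compound was added after a 10 s baseline and read kinetically for 180 s; EC80 dopamine was then added and calcium flux followed another 180 s.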
# An asterisk follows results filed as active; ? = inconclusive; nt = not tested or not shown; ! = not active in a repeat. A selection: hits, their analogues and other compounds. The true share with any hit is near 6%.
SMILES,D1 PAM,DRD3 antagonist,D1 ag,DRD3 agonist,D1 antag
COc1ccccc1OCCNC(=O)c1ccc(C)c(S(=O)(=O)N2CCOCC2)c1,-7,9,30*,0,-6
Nc1[nH]c(C(=O)c2ccccc2)c(-c2ccc(Br)cc2)c1C(=O)c1ccc(Br)cc1,nt,1,nt,6,nt
COc1cccc(N2CCN(c3ncnc4c3cnn4-c3ccc(C)cc3C)CC2)c1,3,-16,4,39*,-7
COCCCNc1nc2c(S(=O)(=O)c3ccccc3)nnn2c2ccc(Cl)cc12,-4,nt,1,2,-16
COc1ccc(CNC(=O)CN2C(=O)c3ccccc3C2=O)cc1,7,1,2,3,0
O=S1(=O)c2ccccc2N(Cc2ccc(Cl)cc2)c2ccccc21,-4,nt,32*,-18,3
COC(=O)[C@H]1C[C@@]2(O)CN(S(=O)(=O)c3ccc(C)cc3)C[C@@]2(OC(=O)NCc2ccco2)C[C@H]1C(=O)OC,nt,1,nt,-1,nt
COc1ccc(NS(=O)(=O)c2ccc(N3CCCC3)c(NC(=S)Nc3cccc(C)c3C)c2)cc1,-9,16,3,15,5
CCn1cc(C(=O)NCCc2ccc(C)cc2)c(=O)c2cc(S(=O)(=O)N3CCc4ccccc4C3)ccc21,3,nt,-1,-11,-7
CC(C)(C)OC(=O)NCc1ccc(CNC(=O)c2[nH]cnc2C(=O)N[C@@H](Cc2ccccc2)C(=O)OCc2ccccc2)cc1,1,14,9,7,-7
Cc1ccc(OCC(=O)Oc2cccc(C)c2)cc1,nt,-5,nt,-8,nt
Nc1ccc(N2C(=O)c3ccccc3C2=O)c(Cl)c1,-3,5,-1,1,-46*
CCOC(=O)CSC1=NC(=O)/C(=C\c2ccc(Cl)cc2)S1,-3,-78*,100*,-5,0
N#Cc1c(NC(=O)c2ccc(-c3ccccc3[N+](=O)[O-])o2)sc2c1CCCC2,1,-117*,0,-14,-13
Cc1nnc(SCC(=O)Nc2sc3c(c2C(N)=O)CCC(C)C3)[nH]c1=O (stereo not drawn),-7,9,1,4,-47*
COCOc1cccc(CN2CCC2(C)C(=O)Nc2ccc(C)cc2)c1 (stereo not drawn),nt,54,nt,5,nt
CC(=O)c1ccc(N2CCN(c3nc4ccccc4c4nc(-c5cccc(C)c5)nn34)CC2)cc1,3,nt,2,3,8
Cc1ccc(NC(=O)Cn2cc3c(n2)CCCC3)cc1Cl,3,nt,0,-15,-7
COc1ccc(-c2csc(NC(=O)CSCc3c(C)noc3C)n2)cc1OC,2,9,6,14,-4
CCOC(=O)N1CCN(c2cc(=O)n(Cc3ccc(F)cc3)c(=O)[nH]2)CC1,-2,-7,1,5,-37*
CCS(=O)(=O)Nc1cccc(C2=NN(S(=O)(=O)CC)C(c3cccs3)C2)c1 (stereo not drawn),-6,-20,2,-2,2
COc1ccc(C2C=C(c3ccccc3)Nc3nc(NC(=O)/C=C/c4ccc(Cl)cc4)nn32)cc1 (stereo not drawn),1,nt,1,5,-77*
Cc1nc(N2CCN(Cc3ccc4c(c3)OCO4)CC2)nc2c1C(=O)CC(c1ccco1)C2 (stereo not drawn),0,-72*,3,-51,-5
Cc1cc(C)c2nc(N3C(=O)C(O)=C(C(=O)c4ccco4)C3c3ccco3)sc2c1 (stereo not drawn),3,75,0,31*,15
O=C(Nc1ccc(Cc2ccncc2)cc1)c1ccc(S(=O)(=O)N2CCCC2)cc1,-7,39,23,-1,-39*
SMILES,D1 PAM,DRD3 antagonist,D1 ag,DRD3 agonist,D1 antag
COc1ccc(-c2ccc(CNCCCSc3nnnn3C)o2)cc1Cl,-1,nt,37*,-24,-5
O=C(COc1ccc(Cl)cc1)NCCNC(=O)c1ccccn1,nt,7,5,-3,-22
Cn1c2cc(Br)sc2c2cnn(Cc3ccccc3F)c(=O)c21,8,nt,0,nt,3
O=c1c2c3c(sc2nc2n1CCC2)CCC3,-1,-52*,6,-1,2
Cc1onc(-c2ccccc2Cl)c1C(=O)NCc1ccccn1,1,-58*,3,2,2
CC(C)Cn1c(-c2ccco2)nc2c(c(=O)c3ccccc3n2C)c1=O,-5,nt,6,nt,-17
CCN(Cc1ccncc1)Cc1nc(CC2CC2)no1,-3,-2,2,-8,-3
COc1ccc(C(=O)c2sc3nc(-c4ccccc4)ccc3c2N)cc1,-2,0,158*,10,-4
O=C1c2ccc(Oc3ccc([N+](=O)[O-])cc3)cc2C(=O)N1CCCO,3,0,7,-11,-37*
O=c1c2ccc([N+](=O)[O-])cc2ncn1CCOc1ccc(Cl)cc1,-7,62,0,6,-12
O=C(O)c1cn2c3c(ccc(Cl)c3c1=O)OCC2,-4,?,1,-12,4
O=C(CCS(=O)(=O)c1ccccc1)N1CCCc2ccccc21,-1,12,8,-5,8
CCN1CCCC1CNC(=O)c1[nH]c2ccc(OC)cc2c1C (stereo not drawn),-7,-61*,4,-15,-15
CCOC(=O)CCn1nc(-c2ccc(C)cc2)c2ccccc2c1=O,-10,5,1,-1,-49*!
O=C(NCCCN1CCCC1)C1CCN(C(=O)c2cc3sccc3n2Cc2ccc(F)cc2)CC1,-3,-52*,2,-3,4
Cc1nc(Nc2ccc(S(N)(=O)=O)cc2)sc1C(=O)Nc1ccccc1,-13,-6,0,-4,-55*
O=C(CCl)Nc1cccc(Oc2ccccc2)c1,-2,-18,4,-9,-29
c1ccc2c(NC3CCCC3)nnc(NC3CCCC3)c2c1,-10,-71*,-2,1,-15
CCOc1cc(C(=O)NCCCNC(=O)c2cc(OCC)c(OCC)c(OCC)c2)cc(OCC)c1OCC,nt,6,nt,7,nt
COc1ccc(S(=O)(=O)N(CCc2ccccc2)CC(=O)N2CCOCC2)cc1,-4,6,1,-2,-74*
CCCc1cnc2c(c1SCc1cccc(F)c1)c(=O)n(C)c(=O)n2C,8,nt,9,-5,nt
CC(=O)C1=C(C)N(Cc2ccccc2)C(=O)N[C@H]1c1cccs1,-2,24,2,0,11
c1ccc2nc3c(cc2c1)CCCCC3,-5,10,1,-8,18
